High-throughput results deposited in PubChem by several laboratories.
PAFAH1B3 FP inh: inhibitors of human PAFAH1B3. Q15102. recombinant PAFAH1B3, FP-rhodamine probe, fluorescence polarization. inhibition, % at 3.39 µM. hit rate 0.28% among 340,000;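 active = inhibition above the screen-wide average of all tested compounds plus 3 SD, cut at about 25% in these data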
PfM18AAP inh: PfM18AAP enzyme inhibition. recombinant PfM18AAP, H-Glu-NHMec fluorogenic cleavage. inhibition, % at 7.35 µM. hit rate 1.2% among 290,000;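 active = inhibition above the campaign mean inhibition over all tested compounds plus 3 SD, cut at about 28% in these data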
PAFAH2 inh: PAFAH2 (human) inhibition | hit rate 0.99% among 340,000 | Q99487 | recombinant PAFAH2, FP-rhodamine activity probe, fluorescence polarization | inhibition, % at 3.39 µM;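 active = inhibition above the mean over all tested compounds plus 3 SD, cut at about 30% in these data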;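 also: inhibitors block probe labeling of enzyme so polarization drops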
Pemphigus Ab inh: human desmoglein-3 autoantibody binding inhibition; DSG3-coupled beads, scFv-anti-DSG3-GFP binding, flow cytometry; stronger effect = lower value; binding (percent of control), % at 10 µM; hit rate 0.48% among 310,000;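 active = binding more than 3 SD below its plate's average and above zero; inconclusive = below that plate limit but binding exactly zero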;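 also: hits lower antibody fragment binding to DSG3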
Target sequence (P32926 whole entry, looked up, the tested form may be a part): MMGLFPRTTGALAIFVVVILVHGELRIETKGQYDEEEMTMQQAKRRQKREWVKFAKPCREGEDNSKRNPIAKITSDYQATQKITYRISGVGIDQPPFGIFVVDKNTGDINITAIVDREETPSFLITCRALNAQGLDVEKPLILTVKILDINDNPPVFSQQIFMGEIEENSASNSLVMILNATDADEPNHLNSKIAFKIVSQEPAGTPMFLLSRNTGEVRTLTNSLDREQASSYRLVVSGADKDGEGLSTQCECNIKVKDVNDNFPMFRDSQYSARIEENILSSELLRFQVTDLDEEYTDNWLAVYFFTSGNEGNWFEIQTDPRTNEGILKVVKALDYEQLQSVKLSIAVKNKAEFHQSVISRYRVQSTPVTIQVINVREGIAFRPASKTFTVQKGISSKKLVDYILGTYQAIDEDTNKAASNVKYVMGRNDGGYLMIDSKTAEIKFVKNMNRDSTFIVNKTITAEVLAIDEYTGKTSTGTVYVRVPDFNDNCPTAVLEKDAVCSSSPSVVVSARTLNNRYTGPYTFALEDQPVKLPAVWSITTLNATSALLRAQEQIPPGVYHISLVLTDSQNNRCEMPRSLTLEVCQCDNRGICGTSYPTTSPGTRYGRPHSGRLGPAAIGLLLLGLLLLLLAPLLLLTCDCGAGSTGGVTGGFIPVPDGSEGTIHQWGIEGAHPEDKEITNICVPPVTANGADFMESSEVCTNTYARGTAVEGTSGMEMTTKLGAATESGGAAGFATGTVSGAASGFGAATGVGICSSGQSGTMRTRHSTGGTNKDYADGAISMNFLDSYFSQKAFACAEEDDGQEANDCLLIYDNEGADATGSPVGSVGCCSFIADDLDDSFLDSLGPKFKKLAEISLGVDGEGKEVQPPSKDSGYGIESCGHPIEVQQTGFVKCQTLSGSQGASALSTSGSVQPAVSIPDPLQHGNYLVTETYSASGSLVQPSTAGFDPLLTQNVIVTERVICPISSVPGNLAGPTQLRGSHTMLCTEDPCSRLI
PAFAH1B2 FP inh: PAFAH1B2 (human) inhibition; P68402; recombinant PAFAH1B2, FP-rhodamine activity probe, fluorescence polarization; inhibition, % at 3.39 µM; hit rate 1.2% among 340,000; AID 492953;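 active = inhibition above the mean of all tested compounds plus 3 SD, cut at about 24% in these data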
pPAFAH FP inh: pPAFAH (human) enzyme inhibition; Q13093; recombinant pPAFAH, FP-rhodamine probe fluorescence polarization; inhibition, % at 3.39 µM; hit rate 1.5% among 330,000;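 active = inhibition above the mean inhibition across the screen plus 3 SD, cut at about 25% in these data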;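 also: inhibitors block binding of the rhodamine activity-based probe so polarization drops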
Each line names hits and unclear results; the compound was inactive in the other large screens. Most compounds without a hit are left out; they make up all but 3.8% or so of the library.

CCCN1CC(O)=C(C#N)C1=O	none (no result: Pemphigus Ab inh)
Cc1ccccc1NC(=O)COC(=O)CCC(=O)c1cccs1	none (no result: PfM18AAP inh, pPAFAH FP inh)
O=C(COC(=O)Cc1ccccc1F)Nc1ccc(SC(F)F)cc1	pPAFAH FP inh 26
COC(=O)C1=C(C(=O)c2ccccc2)C(c2ccccc2)n2nnnc2N1 (stereo unspecified)	none
C/C(=N\Nc1nc(C(C)(C)C)cs1)c1ccccc1	none
Cc1cc(C)c(S(=O)(=O)N(CC(=O)N2CCCC2)C2CCCCC2)c(C)c1	none (no result: Pemphigus Ab inh)
COc1ccc(CCNC(=O)COc2ccc(-c3ccc(C)cc3)cc2)cc1OC	Pemphigus Ab inh 83.1
Cc1ccc(C(c2sc3ncnn3c2O)N2CC(C)CC(C)C2)cc1 (stereo unspecified)	PfM18AAP inh 30
COc1ccc(C)cc1S(=O)(=O)N1CCN(C/C=C/c2ccccc2)CC1	none (no result: PfM18AAP inh)
Cc1oc2c(O)c(O)ccc2c(=O)c1-c1ccccc1	none (no result: PfM18AAP inh)
CC(=O)Nc1ccc(N2C(=O)CSC2c2ccc([N+](=O)[O-])cc2)cc1 (stereo unspecified)	none
CCOc1ccc(N/C(=C(/C(Cl)=C(Cl)Cl)[N+](=O)[O-])n2cncn2)cc1	PfM18AAP inh 78.1 (no result: PAFAH1B3 FP inh, PAFAH2 inh, Pemphigus Ab inh, PAFAH1B2 FP inh)
CC(C)(C)SCCNS(=O)(=O)c1ccc(Cl)cc1	pPAFAH FP inh 31 (no result: PAFAH1B3 FP inh, PAFAH2 inh, PAFAH1B2 FP inh)
Cn1c(C(=O)NCCCN2CCOCC2)cc2c(=O)n(C)c3ccccc3c21	Pemphigus Ab inh 83
O=c1[nH]nc(SCc2cc(Cl)ccc2Cl)c(=O)[nH]1	PAFAH1B2 FP inh 28.6
COc1ccc(NS(=O)(=O)c2cccc(-c3nnc(-c4ccccc4)o3)c2)cc1	pPAFAH FP inh 30
CCn1c(SCC(=O)N/N=C/C=C/c2ccco2)nnc1-c1ccccc1	none
Cc1ccc(NS(=O)(=O)c2ccc3[nH]c(=O)[nH]c3c2)c(C)c1	pPAFAH FP inh 28.1
CCS(=O)(=O)N1Cc2ccccc2CC1C(=O)Nc1nnc(SCc2ccc(F)cc2)s1 (stereo unspecified)	pPAFAH FP inh 25
COc1cc(C2C(C#N)=C(N)Oc3cc(N(C)C)ccc32)cc2c1OCO2 (stereo unspecified)	PfM18AAP inh 29.9
COc1ccc(C(=O)ON=C2CCN(c3ccc([N+](=O)[O-])cc3)CC2)cc1	PAFAH2 inh 88.8
NC1=C(Cl)C(=O)c2ccc(S(N)(=O)=O)cc2C1=O	PAFAH1B3 FP inh 69, PAFAH2 inh 48, PAFAH1B2 FP inh 25 (no result: PfM18AAP inh, pPAFAH FP inh)
CCN(c1cccc(C)c1)S(=O)(=O)c1ccc2c(c1)NC(=O)CS2	none
N#Cc1cccc(N2[C@@H](Cc3cc4ccccc4n3Cc3ccccc3)COC[C@H]2Cc2ccc3ccccc3c2)c1	none (no result: PAFAH1B3 FP inh, PfM18AAP inh, PAFAH2 inh, PAFAH1B2 FP inh, pPAFAH FP inh)
Nc1cccc2cc(S(=O)(=O)O)ccc12	PAFAH1B3 FP inh 49, PAFAH2 inh 30, PAFAH1B2 FP inh 31 (no result: PfM18AAP inh, pPAFAH FP inh)
COc1ccc(OCc2nnc(SCC(=O)c3c(N)n(C)c(=O)n(C)c3=O)n2-c2ccccc2F)cc1	none (no result: PAFAH1B3 FP inh, PAFAH2 inh, Pemphigus Ab inh, PAFAH1B2 FP inh)
O=C1CCN(CCCN2CCC(=O)NC2=S)C(=S)N1	none (no result: PAFAH1B3 FP inh, PfM18AAP inh, PAFAH2 inh, PAFAH1B2 FP inh, pPAFAH FP inh)
O=C(Cc1ccc(NC(=O)C2CCN(C(=O)C3CCCCC3)CC2)cc1)Nc1cccc(C(=O)N2CCCCC2)c1	none (no result: PfM18AAP inh, pPAFAH FP inh)
Cc1cc(C)nc(SCNC(=O)c2ccccc2)n1	PfM18AAP inh 45
CCc1nnc(NC(=O)C2CCN(c3ncnc4sc(C)c(C)c34)CC2)s1	none (no result: PfM18AAP inh, Pemphigus Ab inh)
Cc1ccc(C)c(OCC(=O)Nc2ccc(C(=O)O)cc2NC(=O)COc2cc(C)ccc2C)c1	none
CCC(C)(C)NC(=O)C(c1ccncc1)N(C(=O)Cn1nnc2ccccc21)c1cc2c(cc1C(C)=O)OCO2 (stereo unspecified)	Pemphigus Ab inh 84
COc1ccc(NS(=O)(=O)c2cccc(C(=O)N3CCN(c4ccccc4O)CC3)c2)cc1	pPAFAH FP inh 27 (no result: PfM18AAP inh)
Cn1c(N)c(C(=O)COC(=O)C2Cc3ccccc3CN2S(C)(=O)=O)c(=O)n(C)c1=O (stereo unspecified)	Pemphigus Ab inh 75.7 (no result: PAFAH1B3 FP inh, PfM18AAP inh, PAFAH2 inh, PAFAH1B2 FP inh, pPAFAH FP inh)
CCn1c(CCCc2ccc(OC)c(C)c2)n[nH]c1=S	PfM18AAP inh 29 (no result: Pemphigus Ab inh)
Cc1ccccc1-n1c(-c2ccco2)n[nH]c1=S	PfM18AAP inh 30
Cc1ccccc1Nc1cc2ccccc2c(=O)[nH]1	PAFAH1B3 FP inh 54
Cc1ccc(S(=O)(=O)N2CCOC2CNC(=O)C(=O)NCc2ccc(Cl)cc2)cc1 (stereo unspecified)	PAFAH1B2 FP inh 29
CCOc1ccc(C(=O)CCC(=O)N2CCN(c3ccc(O)cc3)CC2)cc1	none (no result: PfM18AAP inh)
Cc1ccc(S(=O)(=O)N2CCN(C(=O)c3cc4c(s3)CCCC4)CC2)cc1	Pemphigus Ab inh inconclusive (no result: PfM18AAP inh)
NC1(CO)COC(c2ccccc2)OC1 (stereo unspecified)	none (no result: PAFAH1B3 FP inh, PfM18AAP inh, PAFAH2 inh, PAFAH1B2 FP inh, pPAFAH FP inh)
COc1ccc(/C=C/C(=O)OCC(=O)NCCNC(=O)COC(=O)/C=C/c2ccc(OC)cc2)cc1	none
COC(=O)c1ccccc1NC(=O)c1ccccc1OC	none (no result: Pemphigus Ab inh)
Cc1sc(NC(=O)C2CC(=O)N(Cc3ccco3)C2)nc1-c1ccccc1 (stereo unspecified)	none (no result: PAFAH1B3 FP inh, PfM18AAP inh, PAFAH2 inh, PAFAH1B2 FP inh, pPAFAH FP inh)
CN(C(=O)CSc1nnc(-c2c[nH]c3ccccc23)n1C1CC1)C1CCS(=O)(=O)C1 (stereo unspecified)	none (no result: PfM18AAP inh)
Cc1ccc(S(=O)(=O)Nc2ccccc2-c2ccccc2NS(=O)(=O)c2ccc(C)cc2)cc1	PAFAH1B2 FP inh 59, pPAFAH FP inh 25
COc1ccc(NS(=O)(=O)c2ccc(-c3n[nH]c(=S)n3Cc3ccccc3)cc2)cc1	pPAFAH FP inh 25
CC(=O)C1=C(O)C(=O)OC1c1ccc(Cl)cc1 (stereo unspecified)	Pemphigus Ab inh 76
COc1cc(/C=C2/SC(=S)NC2=O)ccc1OS(=O)(=O)c1ccc(C)cc1	PAFAH1B2 FP inh 43.0
CCC(C)(C)NC(=O)C(c1ccncc1)N(Cc1cccs1)C(=O)Cn1nnc2ccccc21 (stereo unspecified)	none
CCCNC(=O)COC(=O)c1ccc(-c2ccccc2)cc1	PAFAH2 inh 60, pPAFAH FP inh 25
O=C(/C=C/c1ccc(O)c(O)c1)OCCc1ccccc1	PAFAH1B2 FP inh 34 (no result: PfM18AAP inh)
CC(c1ccco1)N(C(=O)c1ccccc1NS(=O)(=O)c1cccc([N+](=O)[O-])c1)c1ccccn1 (stereo unspecified)	none
O=C1C=CC(O)C2(CO)OC12 (stereo unspecified)	none (no result: PAFAH1B3 FP inh, PfM18AAP inh, PAFAH2 inh, PAFAH1B2 FP inh, pPAFAH FP inh)
COc1ccc(Cc2nnc(N/N=C/c3ccc(N(C)C)cc3)[nH]c2=O)cc1OC	Pemphigus Ab inh 77.4
CC(C)[N+]1=C2C=CC=CC=C2SC12C([N+](=O)[O-])=CC(=[N+]([O-])[O-])C=C2[N+](=O)[O-] (stereo unspecified)	Pemphigus Ab inh 66.4
COc1ccc(-c2nnn(CC(=O)NCCc3ccc(OC)c(OC)c3)n2)cc1	Pemphigus Ab inh 38.1
O=c1c2nnn(-c3ccccc3)c2ncn1C/C=C/c1ccccc1	Pemphigus Ab inh 70.1
CCOC(=O)C1CCCN(C2=NC(=O)/C(=C/c3ccc(OC)cc3OC)S2)C1 (stereo unspecified)	PfM18AAP inh 28.2 (no result: pPAFAH FP inh)
Cc1oc2c(cc(NS(=O)(=O)c3ccc(C(C)C)cc3)c3ccccc32)c1C(=O)O	pPAFAH FP inh 31.7
O=C(CSc1ccccc1)N1CCN(C(=O)c2ccco2)CC1	none
COc1ccccc1C(=O)Nc1ccnn1C1CCN(Cc2ncc[nH]2)CC1	Pemphigus Ab inh inconclusive
